Screening results from PubChem BioAssay.
In the library only some 3.5% were active in any assay of this set; here they are far more common.
TEAD-YAP inh: TEAD-YAP interaction inhibition; AID 1259422; inhibition, % at 9.12 µM; 640,000 tested, 1.4% active; HEK-TIYL cells, TEAD-Gal4/YAP UAS-luciferase luminescence; in the data active means inhibition above about 32%;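 further: 0% = median of test compound wells and 100% = reference inhibitor wells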
MITF inh: blocks human microphthalmia-associated transcription factor; O75030; AlphaScreen MITF homodimerization, bead proximity signal; inhibition, % at 2.6 µM; 650,000 tested, 0.91% active; AID 1259374; in the data active means inhibition above about 50%;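 further: 0% = vehicle wells with protein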
FBW7 act: human FBW7 E3 ligase activation, primary screen; Q969H0; AlphaScreen FBW7–phospho-cyclin E peptide binding, activator screen; normalized activity (activation), % at 26.1 µM; 650,000 tested, 0.13% active; in the data active means normalized activity above about 1.9%;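 further: purified mutant Fbw7 with reduced substrate affinity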
GPR151 ag: activates the human receptor GPR151; Q8TDV0; PathHunter beta-arrestin GPR151 cells, luminescence; activation, % at 11.2 µM; 650,000 tested, 1% active; in the data active means activation above about 4.9%;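 further: 0% = median of compound wells and 100% = cells with positive control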
Target sequence (Q8TDV0 whole entry, looked up): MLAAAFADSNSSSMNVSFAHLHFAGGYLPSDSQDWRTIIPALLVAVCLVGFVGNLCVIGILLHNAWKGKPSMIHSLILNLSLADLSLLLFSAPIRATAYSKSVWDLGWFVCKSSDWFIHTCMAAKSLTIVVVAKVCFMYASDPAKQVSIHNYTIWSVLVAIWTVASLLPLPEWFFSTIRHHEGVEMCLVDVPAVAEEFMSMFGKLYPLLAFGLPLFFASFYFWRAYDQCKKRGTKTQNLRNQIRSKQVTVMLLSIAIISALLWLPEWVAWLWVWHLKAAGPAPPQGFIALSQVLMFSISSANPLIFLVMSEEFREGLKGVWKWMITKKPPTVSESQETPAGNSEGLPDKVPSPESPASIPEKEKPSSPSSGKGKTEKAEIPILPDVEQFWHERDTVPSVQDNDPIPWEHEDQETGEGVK
* hit, by the source's call.

SMILES	TEAD-YAP inh	MITF inh	FBW7 act	GPR151 ag
COc1cc(-c2cnc3c(NCc4cccs4)nccn23)cc(OC)c1OC	38*	-2	1.9*	0
O=C(N1CCN(c2ccccc2)CC1)C12CC3CC(CC(O)(C3)C1)C2	-7	5	0	-2
COc1cccc(-c2noc(C3CCCN(C(=O)Nc4ccc(C(F)(F)F)cc4)C3)n2)c1 (stereo unspecified)	-23	4	0	0
COc1ccc(-n2c(SCCc3ccccc3)nc3c(c2=O)C2(CCCCC2)Cc2ccccc2-3)cc1	-7	2	0	-1
CC(C)(C)n1ncc2c(=O)n(Cc3ccccc3)cnc21	-9	6	0	0
COc1ccccc1N1C(=O)C(Cl)=C(Nc2cccc(O)c2)C1=O	12	1	0	0
COc1cccc(CC(=O)Nc2ccc3ccccc3c2)c1	7	-1	0	-2
COc1ccc(CCNc2cc(N3CCN(CCO)CC3)ccc2[N+](=O)[O-])cc1OC	64*	10	0	2
Cc1cc(NCCN(C(C)C)C(C)C)nc(Oc2ccccc2)n1	64*	-2	0	1
CCC(C)N(C(=O)c1cccc([N+](=O)[O-])c1)C(C)CC (stereo unspecified)	-2	-76	2.0*	1
CCOc1cc(C(=O)Nc2sccc2C(N)=O)cc(OCC)c1OCC	36*	2	0	1
O=C(CCc1ccccc1)NC(=S)Nc1ccc(S(=O)(=O)N2CCOCC2)cc1	3	8	0	0
Nc1c(C(=O)c2ccccc2)sc2nc3c(c(-c4cccs4)c12)CCCC3	-10	23	1	-2
COc1cccc(/C=N\Nc2ncccc2[N+](=O)[O-])c1O	64*	4	-1	-4
Fc1ccc(-c2cc(-c3nc(-c4ccccc4Cl)no3)c3ccccc3n2)cc1	-7	1	0	1
COc1cc(S(=O)(=O)N(Cc2ccccc2F)C2CCCC2)ccc1-n1cnnn1	67*	-5	0	1
CC(C)(c1ccccc1)c1ccc(OCC(=O)Nc2sc3c(c2C(N)=O)CCCC3)cc1	-5	-1	0	0
O=C1OCC2=C1C(c1ccccc1Br)c1cc3c(cc1N2)OCO3 (stereo unspecified)	40*	7	0	0
CN(C)c1ccc(C(=O)/C=C/c2ccccc2)cc1	-60	24	0	-3
Cc1ccc([N+](=O)[O-])c(OCCCN2CCOCC2)c1	-7	-10	0	-1
Clc1cccc(-c2cnn3c(NCc4ccco4)ccnc23)c1	18	11	2.0*	-2
Cc1ccc(Cl)cc1NC(=O)C(=O)NCc1ccco1	-14	-1	0	0
O=C1NC(c2cc3c(cc2Cl)OCO3)Nc2ccccc21 (stereo unspecified)	51*	7	1	0
Nc1nc(NCc2cccc(C(F)(F)F)c2)cc(Nc2nccc3ccccc23)n1	12	-4	1	-2
Cc1ccc(N/C(=N/S(=O)(=O)c2cccs2)c2ccccc2)cc1F	40*	-7	0	1
SMILES	TEAD-YAP inh	MITF inh	FBW7 act	GPR151 ag
Cc1nc(C)c(CC(=O)Nc2cccc(Cl)c2)s1	-1	1	0	0
O=c1c(O[C@@H]2O[C@H](CO)[C@@H](O)[C@H](O)[C@H]2O)c(-c2ccc(O)c(O)c2)oc2cc(O)cc(O)c12	-2	61*	0	1
CC1=C(C(=O)Nc2cc(Cl)ccc2C)C(c2ccc(O)cc2)NC(=S)N1 (stereo unspecified)	-2	0	0	0
COc1cc(/C=N/Nc2nn[nH]n2)cc([N+](=O)[O-])c1O	1	30	0	0
CCc1ccc2nc(N3CCCC(C(=O)O)C3)sc2c1 (stereo unspecified)	58*	9	0	0
Cc1noc(C)c1-c1nc(NCCO)c2ncn(-c3ccsc3)c2n1	23	4	0	1
CCN(CC)C(=O)c1ccc2nc(NC(=O)c3ccc(OC(C)=O)cc3)sc2c1	78*	10	2.0*	-8
CC(=O)c1cc(-c2ccc(F)cc2)n(CCC(=O)Nc2ccc3c(c2)OCCO3)c1C	9	4	0	-1
O=C(NCc1n[nH]c(=S)n1-c1cccc(C(F)(F)F)c1)c1cccs1	-6	-8	0	0
O=C(Nc1ccc(-c2ccc3nnc(-c4ccncc4)n3n2)cc1)c1ccc(Cl)cc1	8	8	0	2
Cc1[nH]n(-c2ccccc2)c(=O)c1/C=N/Nc1nnc(C)c(=O)[nH]1	15	101*	0	0
C=CCn1c(SCc2ccccc2Cl)nc2c1c(=O)[nH]c(=O)n2C	53*	9	0	0
Cc1cc(C)c2nc3c(cc2c1)CN(Cc1ccco1)C(=O)CO3	-12	4	0	1
Cc1cc(OCCCNCCO)ccc1C(C)C	64*	32	0	-1
Fc1cccc(Nc2nc(NCC3CCCO3)c3ccccc3n2)c1 (stereo unspecified)	45*	-21	0	5
COC(=O)c1cc(OC)c(OC)cc1NC(=S)NC(=O)c1ccccc1	33*	-1	0	-1
Cn1c(-c2ccccc2)cn2cc(-c3cccc([N+](=O)[O-])c3)nc12	99*	3	0	-8
Cc1cccc(NC(=O)CSc2nc3ccc(NC(=O)c4cccc5ccccc45)cc3s2)c1C	4	1	0	1
CCC(=O)Nc1c2c(nn1-c1cccc(C)c1C)CS(=O)C2 (stereo unspecified)	10	5	0	0
Cc1ccc2nc(-c3ccc(N)cc3O)oc2c1	16	5	0	-1
COc1ccc(N2CCN(C(=O)c3sc4nc5ccc(OC)cc5cc4c3N)CC2)cc1	-3	70*	0	0
COc1cc(NC(=O)c2cccc(N3CCCC3CO)n2)cc(OC)c1OC (stereo unspecified)	35*	-1	0	0
CC(=O)N1CCc2c(sc(NC(=O)c3ccccc3C)c2C#N)C1	51*	-3	0	2
COC1CCC(C(=O)Nn2c(C3CC3)nc3cc(Cl)ccc3c2=O)CC1 (stereo unspecified)	5	15	0	0
Nc1ccnc(NCc2ccccc2)c1	32*	-6	0	0
SMILES	TEAD-YAP inh	MITF inh	FBW7 act	GPR151 ag
COc1cc(Cl)c(/C=c2\sc3nc4ccccc4n3c2=O)cc1OC	1	-6	0	1
CCOc1ccc(/C=N/NC(=O)c2ccccc2NC(=O)c2ccc(OC)cc2)cc1	55*	-8	0	1
CC(C)CCOc1ccc(C(=O)NCCCCCC(=O)O)cc1	38*	2	0	-1
N#CC(Cl)CNS(=O)(=O)c1ccc(Cl)cc1 (stereo unspecified)	47*	-1	0	-2
O=C(Cc1ccc(Cl)cc1)N/N=C/c1cc(Cl)ccc1O	23	-7	-1	0
Cc1cccc(NC(=O)C(=O)NCCO)c1C	4	8	0	-1
O=C(NCCc1ccccc1)c1ccc(OC2CCN(C(=O)c3ccoc3)CC2)cc1	53*	11	0	1
